Out of some 310,000 compounds screened, about 14,000 (4.5%) showed an effect of 50% or more. Effects have a minus sign here. What follows is part of a selection rich in strong results, with near analogues and random picks from the rest.
Target: human ether-à-go-go-related gene (hERG) potassium channel (human, UniProt Q12809)
Assay: primary screen, population patch clamp on CHO cells stably expressing hERG; higher = less effect of the substance
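Note: peak tail current of the secondary pulse compared with the same well before compound.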

human ether-à-go-go-related gene (hERG) potassium channel, sequence (Q12809 whole entry, looked up): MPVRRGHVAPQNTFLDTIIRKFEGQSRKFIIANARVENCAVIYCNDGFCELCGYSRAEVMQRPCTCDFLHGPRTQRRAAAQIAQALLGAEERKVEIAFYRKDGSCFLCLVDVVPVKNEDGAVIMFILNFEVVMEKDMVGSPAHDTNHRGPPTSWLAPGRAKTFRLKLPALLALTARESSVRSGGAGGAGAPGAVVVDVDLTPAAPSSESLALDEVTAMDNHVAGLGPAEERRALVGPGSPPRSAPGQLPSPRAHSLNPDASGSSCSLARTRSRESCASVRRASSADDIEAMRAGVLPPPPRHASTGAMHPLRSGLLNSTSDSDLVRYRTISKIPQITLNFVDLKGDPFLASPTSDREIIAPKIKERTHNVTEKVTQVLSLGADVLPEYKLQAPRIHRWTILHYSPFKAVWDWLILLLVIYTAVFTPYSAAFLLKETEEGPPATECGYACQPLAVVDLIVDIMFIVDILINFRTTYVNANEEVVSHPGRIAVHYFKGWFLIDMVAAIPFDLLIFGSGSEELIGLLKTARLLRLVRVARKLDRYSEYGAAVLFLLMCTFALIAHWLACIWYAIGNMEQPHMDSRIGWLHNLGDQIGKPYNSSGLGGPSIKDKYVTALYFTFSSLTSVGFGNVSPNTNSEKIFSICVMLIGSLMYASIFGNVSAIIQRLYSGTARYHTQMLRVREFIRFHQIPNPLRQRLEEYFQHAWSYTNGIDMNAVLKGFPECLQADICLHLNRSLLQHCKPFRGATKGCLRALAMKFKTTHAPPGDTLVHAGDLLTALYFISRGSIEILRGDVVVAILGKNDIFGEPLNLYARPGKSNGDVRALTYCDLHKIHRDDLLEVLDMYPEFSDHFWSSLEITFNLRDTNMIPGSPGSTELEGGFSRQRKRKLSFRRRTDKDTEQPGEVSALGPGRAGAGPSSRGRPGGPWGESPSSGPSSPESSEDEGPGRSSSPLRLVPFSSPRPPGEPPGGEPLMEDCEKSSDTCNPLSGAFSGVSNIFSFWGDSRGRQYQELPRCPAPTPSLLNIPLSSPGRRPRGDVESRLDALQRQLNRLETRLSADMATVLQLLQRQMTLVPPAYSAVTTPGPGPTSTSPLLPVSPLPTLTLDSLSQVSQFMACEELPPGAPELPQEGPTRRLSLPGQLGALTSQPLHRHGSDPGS

| SMILES | hERG current change (%, negative = inhibition) at 10uM [%] |
| --- | --- |
| CCN(CC)S(=O)(=O)c1cccc(NC(=O)CCNC(=O)c2ccc([N+](=O)[O-])cc2)c1 | -62.4 |
| CC(C)CN1CCCC(N2CCN(c3cccc(Cl)c3)CC2)C1 (centres unmarked) | -21.5 |
| COc1ccc(OCC(=O)Nc2ccc3c(c2)nc(CCN2CCCCC2)n3C)cc1 | -65.5 |
| CCCn1cc(CN2CCCC(C(=O)c3cccc(OC)c3)C2)c(C)n1 (centres unmarked) | -51 |
| COC(=O)CSc1[nH]c(=O)cc(C)c1C#N | 19.9 |
| O=[N+]([O-])c1cccc(-c2c[n+]3c(n2-c2ccccc2)SCC3)c1.[Br-] | -42.3 |
| O=C(COc1ccccc1)N1CCN(CCN2C(=O)c3cccc4cccc(c34)C2=O)CC1 | -8.43 |
| O=C(O)CCCn1cc(NC(=O)c2ccco2)cn1 | 26.7 |
| CC(Oc1ccc(-c2ccccc2)c(F)c1)c1ccn(S(=O)(=O)c2ccc(Br)cc2)n1 (centres unmarked) | 7.43 |
| CC1(C(=O)OCc2cc(=O)n3cc(Br)ccc3n2)CC1(Cl)Cl (centres unmarked) | -54.3 |
| O=C(CNC(=O)c1ccc(Cl)cc1Cl)OCN1C(=O)c2ccccc2C1=O | 3.68 |
| COc1ccc(S(=O)(=O)N(CCC(=O)O)Cc2ccccc2)cc1 | 13.7 |
| COCc1cc(C)nc2sc(C(=O)Nc3ccc(OC)cc3)c(N)c12 | 12.5 |
| Cn1c(C(=O)NCCCN2CCN(c3ccccc3F)CC2)cc2c(=O)n(C)c3ccccc3c21 | -11.7 |
| NC(=O)C1CCN(C(=O)CCCCCn2c(=O)[nH]c3ccsc3c2=O)CC1 | 0.397 |
| O=CN1CCN(C(=O)CN2C(=O)c3ccccc3C2=O)CC1 | 10.5 |
| CC(C)(C)CN1CCNC(=O)C1CC(=O)NCCN1CCCc2ccccc21 (centres unmarked) | 0.68 |
| OC(CN1CCCCC1)Cn1c2ccccc2c2cc(Br)ccc21 (centres unmarked) | -33.1 |
| COc1ccc(-c2[nH]ncc2/C=N/NC(=O)c2cccc([N+](=O)[O-])c2)cc1OC | -62.1 |
| O=S(=O)(Nc1ccc(-c2ccc3nncn3n2)cc1)c1cccs1 | 15.4 |
| CC1CCCN(CCOCCOc2ccc(Cl)cc2Br)C1.O=C(O)C(=O)O (centres unmarked) | -61.1 |
| CN(C)CC(O)COC(c1ccc(Cl)cc1)c1ccc(Cl)cc1 (centres unmarked) | -75.8 |

| SMILES | hERG current change (%, negative = inhibition) at 10uM [%] |
| --- | --- |
| Cc1cccn2c(=O)c(/C=C(\C#N)C(N)=O)c(N3CCCCCC3)nc12 | -13.2 |
| Cc1ccc(-c2nnc(SCC(=O)NNC(=O)COc3cccc4ccccc34)n2C)cc1 | 5.74 |
| CCCCn1nc(C(=O)N2CCc3ccccc32)c2ccccc2c1=O | -28.4 |
| Cc1c(N2C(=O)CS/C2=N\N=C\c2ccc(Cl)cc2)c(=O)n(-c2ccccc2)n1C | -32.2 |
| Cc1ccc(Cl)cc1S(=O)(=O)N1CCC(C(=O)NC2CCN(Cc3ccccc3)CC2)CC1 | -71.5 |
| O=C(CSc1nc2ccccc2c(=O)n1Cc1ccco1)NCc1ccccc1 | -29.3 |
| CCN1CCCC1CN(Cc1cc2ccc(C)cc2[nH]c1=O)C(=S)Nc1ccccc1C(=O)OC (centres unmarked) | -85.2 |
| Cc1ccc(CSCCNC(=O)CN(c2cccc([N+](=O)[O-])c2)S(C)(=O)=O)cc1 | -53.2 |
| COc1ccc([N+](=O)[O-])cc1NC(=O)c1cccs1 | 4.41 |
| CC(=O)N1N=C(c2ccccc2)CC1c1cccc([N+](=O)[O-])c1 (centres unmarked) | -27.3 |
| O=[N+]([O-])c1cccnc1Sc1ccc(Cl)cc1 | -11 |
| O=S(=O)(/C=C/c1ccccc1)N1CCN(c2ccccc2)CC1 | -2.08 |
| CCC1CCc2sc(C(=O)N3CCCN(C)CC3)cc2C1 (centres unmarked) | -12.9 |
| FC(F)(F)c1cnc(Oc2ccccc2-c2nnc(-c3ccc(Cl)cc3)o2)c(Cl)c1 | -1.52 |
| CN(C)S(=O)(=O)c1cccc(C(=O)OCC(=O)Nc2sccc2C#N)c1 | -2.79 |
| O=C1CC(N2CCN(c3nc4ccccc4s3)CC2)C(=O)N1Cc1cccs1 (centres unmarked) | -62.3 |
| O=c1cc(-c2ccc([N+](=O)[O-])cc2)c2cc3c(cc2[nH]1)OCCO3 | -12 |
| C=CCSc1nnc2nc3[nH]c4c(C)cccc4c3nn12 | 4.32 |
| Cc1cccc(Cn2c(N3CCN(CCO)CC3)nc3c2c(=O)[nH]c(=O)n3C)c1 | -23.5 |
| O=C(NCc1ccccc1)c1ccc(Oc2ccc(C(=O)NCc3ccccc3)cc2)cc1 | -3.44 |
| CCOC(=O)N1CCN(Cc2nc3cc(NC(=O)C(C)C)ccc3n2CC)CC1 | 14.3 |
| Cc1ccccc1NC(=O)Cn1c(NCC(C)O)nc2ccccc21 (centres unmarked) | -2.11 |

| SMILES | hERG current change (%, negative = inhibition) at 10uM [%] |
| --- | --- |
| CCCCNCCCOc1ccc(C)cc1Br.O=C(O)C(=O)O | -35 |
| CCOC(=O)c1cccc(C(=O)Oc2ccccc2)n1 | 14.6 |
| O=C(CN(C1CCCCC1)S(=O)(=O)c1ccc(Cl)cc1)NCc1ccncc1 | -69.8 |
| COc1ccc(C(=O)NC(C)c2nnc(SCC(=O)Nc3nc4ccccc4s3)n2C)cc1 (centres unmarked) | -59.4 |
| COc1ccc(CCNC(=O)c2ccccc2C(=O)NCCc2ccc(OC)c(OC)c2)cc1OC | 3.48 |
| CC(C)c1ccc(/C=N\NC(=O)c2ccc(Cn3cccn3)o2)cc1 | -42 |
| OC(COCC(F)(F)C(F)(F)C(F)(F)C(F)F)Cn1c2ccc(Cl)cc2c2cc(Cl)ccc21 (centres unmarked) | -9.49 |
| COc1ccc(SC[C@H](CC(C)C)N2CCN(CCc3ccccc3)CCC2=O)cc1 | -71.3 |
| O=C(Nc1ccc(F)cc1F)c1cc2ncc(CCCl)cn2n1 | -12.3 |
| O=C(CCSc1ccc(Cl)cc1)N1CCCCCC1 | -4.88 |
| O=C(CN(Cc1ccc(F)cc1)C(=O)CCC(=O)Nc1nccs1)NCc1ccc(F)cc1 | -50.5 |
| Fc1ccccc1NC(=S)NC1CCCC1 | 14 |
| O=C(Nc1ccc2c(c1)OCCO2)C1CCCN(S(=O)(=O)Cc2ccccc2)C1 (centres unmarked) | -11 |
| CN(C)CCCN(C(=O)c1nc2ccccc2s1)c1nc2ccc(F)cc2s1.Cl | 4.17 |
| COCCn1c(SCC(=O)N2CCCC2)nnc1-c1ccco1 | 18.6 |
| COc1ccc(CNC(=O)C2CCCN(c3ncnc4c3nc3n4CCCCC3)C2)cc1 (centres unmarked) | -37.6 |
| CCOC(=O)c1cnc2c(C)cc(Cl)cc2c1N1CCN(C)CC1.Cl | -19.6 |
| Cc1ccc(NC(=O)Cn2ncc3c([nH]c4ccccc43)c2=O)cc1Cl | 21.4 |
| CN(Cc1ccccc1)S(=O)(=O)c1ccc(OCC(=O)NCc2ccccn2)cc1 | -32.6 |
| CCN(CC)CCN(C(=O)/C=C/c1cccs1)c1nc2ccc(C)cc2s1.Cl | -10.8 |
| Cc1sc2ncn(/N=C/c3ccco3)c(=O)c2c1C | -2.43 |
| O=C(O)c1ccc(N2C(=O)CC(N3CCN(c4ccc(Cl)cc4)CC3)C2=O)cc1 (centres unmarked) | 6.79 |

| SMILES | hERG current change (%, negative = inhibition) at 10uM [%] |
| --- | --- |
| O=C(Nc1cccc(N=Cc2cc(Br)cc(Br)c2O)c1)c1ccco1 | 3.77 |
| CCC1CCCCN1CCCNC(=O)C1CCN(Cc2nc(-c3ccc(Cl)cc3)oc2C)CC1 (centres unmarked) | -42.2 |
| O=C(COC(=O)CNC(=O)c1ccc([N+](=O)[O-])o1)Nc1ncc(C(F)(F)F)cc1Cl | -58.3 |
| CNC(=O)c1ccccc1Sc1ccccc1CO | 27.9 |
| O=C(NCCCN1CCOCC1)c1cc(Cl)ccc1OCc1ccccc1 | -55.7 |
| CCn1nc(C)cc1C(=O)N1CCc2c([nH]c3ccccc23)C1c1cc(F)ccc1F (centres unmarked) | -1.16 |
| O=C(OCc1ccccc1F)c1ccc2c(c1)OCCO2 | 7.26 |
| COc1ccc(-c2ccc(NC(=O)c3ccco3)cc2)nn1 | 5.79 |
| OC(COc1cccc(OCC(O)CN2CCCC2)c1)CN1CCCC1 (centres unmarked) | -2.86 |
| Cc1cccc(NC(=O)CC2NCCNC2=O)c1 (centres unmarked) | 8.94 |
| CC(C(=O)Nc1ccccc1-c1ccccc1)N1CCN(Cc2ccccc2)CC1 (centres unmarked) | -72.2 |
| CCCn1c(CN2CCCCC2C)nc2c1c(=O)n(C)c(=O)n2C (centres unmarked) | 3.04 |
| O=C(O)c1ccc2c(c1)OCCCO2 | 4.27 |
| Cc1cccc2c1N(C)C(=O)C2=O | 17.1 |
| COc1ccc(-c2cc(=[NH+]c3ccccc3)c3cc(C)ccc3o2)cc1.[O-][Cl+3]([O-])([O-])[O-] | 24.8 |
| CC(=O)c1ccccc1OCc1ccc(S(=O)(=O)Cc2ccccc2)cc1 | -26.6 |
| O=C(CCCN1C(=O)/C(=C/c2ccccc2)SC1=S)N1CCOCC1 | -30.1 |
| N#C/C(=C\c1ccc(C#N)cc1)C(=O)N1CCCC1 | 7.75 |
| COCc1[nH]nc2c1C(c1c(F)cccc1Cl)C(C#N)=C(N)O2 (centres unmarked) | -3.01 |
| COc1ccc(C(=O)NC2CC2)cc1OC1CCN(Cc2ccc(F)cc2Cl)CC1 | -70.9 |

— publication PMC4336329 (PLoS ONE, 2015)
